Data reported in PubChem BioAssay AID1159580 (chemical genetic matrix, 2015).
The whole screen tested about 5,500 compounds, of which about 2,000 (36%) were called active. Another 18% or so got no clear call; they are omitted. Cut-off read from the data, not from the text of the source: active = normalized growth mostly below about 0.91 (no sharp cut-off); inconclusive = no clear call, values can overlap the other calls; inactive = mostly above about 0.92. This is one part of the list.

Assay: chemical genetic growth profiling, strain panel (AID 1159580);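 note: tested at 20 µM; growth read once vehicle control cultures reached saturation at 30 °C; 1 = growth at the plate median or of vehicle wells; lower values mean less growth of the strain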
Details: S. cerevisiae deletion strains, growth OD
[1] = locus YAR019C, strain CDC15, active compounds read low
[2] = locus YBL105C, strain PKC1, active compounds read low
[3] = locus YBR135W, strain CKS1, active compounds read low
[4] = locus YBR136W, strain MEC1, active compounds read low
[5] = locus YBR160W, strain CDC28, active compounds read low
[6] = locus YDL017W, strain CDC7, active compounds read low
[7] = locus YDL028C, strain MPS1, active compounds read low
[8] = locus YDL101C, strain DUN1, active compounds read low
[9] = locus YDL108W, strain KIN28, active compounds read low
[10] = locus YDL132W, strain cdc53, active compounds read low
[11] = locus YDL214C, strain PRR2, active compounds read low
[12] = locus YDR052C, strain DBF4, active compounds read low
[13] = locus YDR054C, strain cdc34, active compounds read low
[14] = locus YDR226W, strain ADK1, active compounds read low
[15] = locus YDR477W, strain SNF1, active compounds read low
[16] = locus YER123W, strain YCK3, active compounds read low
[17] = locus YER133W, strain GLC7, active compounds read low
[18] = locus YFL009W, strain cdc4, active compounds read low
[19] = locus YFL029C, strain CAK1, active compounds read low
[20] = locus YFR003C, strain YPI1, active compounds read low
[21] = locus YFR019W, strain FAB1, active compounds read low
[22] = locus YFR028C, strain CDC14, active compounds read low
[23] = locus YGR040W, strain KSS1, active compounds read low
[24] = locus YGR052W, strain FMP48, active compounds read low
[25] = locus YGR092W, strain DBF2, active compounds read low
[26] = locus YHR030C, strain SLT2, active compounds read low
[27] = locus YHR079C, strain IRE1, active compounds read low
[28] = locus YHR082C, strain KSP1, active compounds read low
[29] = locus YHR205W, strain SCH9, active compounds read low
[30] = locus YIL147C, strain SLN1, active compounds read low
[31] = locus YJL095W, strain BCK1, active compounds read low
[32] = locus YJL128C, strain PBS2, active compounds read low
[33] = locus YJL157C, strain FAR1, active compounds read low
[34] = locus YJR016C, strain ILV3, active compounds read low
[35] = locus YJR066W, strain TOR1 (second series), active compounds read low
[36] = locus YJR066W, strain TOR1, active compounds read low
[37] = locus YKL048C, strain ELM1, active compounds read low
[38] = locus YKL067W, strain YNK1, active compounds read low
[39] = locus YKL101W, strain HSL1, active compounds read low
[40] = locus YKL193C, strain SDS22, active compounds read low
[41] = locus YKL203C, strain TOR2, active compounds read low
[42] = locus YLR113W, strain HOG1, active compounds read low
[43] = locus YLR133W, strain CKI1, active compounds read low
[44] = locus YLR403W, strain SFP1, active compounds read low
[45] = locus YML070W, strain DAK1, active compounds read low
[46] = locus YMR001C, strain CDC5, active compounds read low
[47] = locus YMR205C, strain PFK2 (second series), active compounds read low
[48] = locus YMR277W, strain FCP1, active compounds read low
[49] = locus YNL006W, strain LST8, active compounds read low
[50] = locus YNL020C, strain ARK1, active compounds read low
[51] = locus YNL161W, strain CBK1, active compounds read low
[52] = locus YNL183C, strain NPR1, active compounds read low
[53] = locus YNL207W, strain RIO2, active compounds read low
[54] = locus YNL222W, strain SSU72, active compounds read low
[55] = locus YNL307C, strain MCK1 (second series), active compounds read low
[56] = locus YOL078W, strain AVO1, active compounds read low
[57] = locus YOL136C, strain PFK27, active compounds read low
[58] = locus YOR061W, strain CKA2, active compounds read low
[59] = locus YOR119C, strain RIO1, active compounds read low
[60] = locus YOR231W, strain MKK1, active compounds read low
[61] = locus YOR329C, strain SCD5, active compounds read low
[62] = locus YPL031C, strain PHO85, active compounds read low
[63] = locus YPL153C, strain RAD53, active compounds read low
[64] = locus YPL204W, strain HRR25, active compounds read low
[65] = locus YPL209C, strain IPL1, active compounds read low
[66] = locus YPL256C, strain CLN2, active compounds read low
[67] = locus YPR025C, strain CCL1, active compounds read low
[68] = locus YPR106W, strain ISR1, active compounds read low
[69] = locus YPR111W, strain DBF20, active compounds read low
[70] = strain NNK1, active compounds read low
[71] = strain TSCII, active compounds read low
[72] = locus YAL013W, strain DEP1, active compounds read low
[73] = locus YBR229C, strain ROT2, active compounds read low
[74] = locus YDL134C, strain PPH21, active compounds read low
[75] = locus YDR150W, strain NUM1, active compounds read low
[76] = locus YEL061C, strain CIN8, active compounds read low
[77] = locus YGR078C, strain PAC10, active compounds read low
[78] = locus YHR087W, strain rtc3, active compounds read low
[79] = locus YJR043C, strain POL32, active compounds read low
[80] = locus YJR075W, strain HOC1, active compounds read low
[81] = locus YKL190W, strain CNB1, active compounds read low
[82] = locus YLR039C, strain RIC1, active compounds read low
[83] = locus YLR058C, strain SHM2 (second series), active compounds read low
[84] = locus YLR085C, strain ARP6, active compounds read low
[85] = locus YLR262C, strain YPT6, active compounds read low
[86] = locus YML094W, strain GIM5, active compounds read low
[87] = locus YMR219W, strain ESC1, active compounds read low
[88] = locus YMR263W, strain SAP30, active compounds read low
[89] = locus YNL153C, strain GIM3, active compounds read low
[90] = locus YNL298W, strain CLA4 (second series), active compounds read low
[91] = locus YNL322C, strain KRE1, active compounds read low
[92] = locus YNR030W, strain Alg12, active compounds read low
[93] = locus YPL055C, strain LGE1, active compounds read low
[94] = locus YPL241C, strain CIN2, active compounds read low
[95] = locus YPR135W, strain CTF4, active compounds read low

Measured: normalized growth

O=C(NNc1ccc(Cl)cc1)c1ccc(F)cc1F
inactive: [1] 0.937 | [2] 0.942 | [3] 0.952 | [4] 0.946 | [5] 0.942 | [6] 0.95 | [7] 0.959 | [8] 0.949 | [9] 0.959 | [10] 0.967 | [11] 0.701 | [12] 0.938 | [13] 0.949 | [14] 0.967 | [15] 0.701 | [17] 0.755 | [18] 0.971 | [19] 0.944 | [20] 0.952 | [22] 0.958 | [23] 0.718 | [24] 0.63 | [27] 0.747 | [28] 0.762 | [29] 0.663 | [30] 0.953 | [32] 0.897 | [33] 0.736 | [34] 0.94 | [36] 0.759 | [38] 0.752 | [39] 0.784 | [40] 0.949 | [41] 0.855 | [44] 0.744 | [46] 0.942 | [47] 0.826 | [48] 0.956 | [49] 0.968 | [50] 0.765 | [51] 0.947 | [52] 0.777 | [53] 0.946 | [54] 0.946 | [56] 0.948 | [59] 0.796 | [60] 0.695 | [61] 0.95 | [62] 0.766 | [63] 0.696 | [64] 0.723 | [65] 0.941 | [67] 0.947 | [68] 0.965 | [69] 0.974 | [70] 0.937 | [71] 0.947
active: [16] 0.404 | [21] 0.547 | [25] 0.345 | [26] 0.372 | [31] 0.271 | [35] 0.606 | [37] 0.747 | [42] 0.373 | [43] 0.701 | [45] 0.54 | [55] 0.451 | [57] 0.616 | [58] 0.399 | [66] 0.487

O=C(NNc1c(Cl)cc(Cl)cc1Cl)NC(=O)c1ccccc1F
inactive: [72] 0.997 | [73] 0.982 | [8] 0.998 | [74] 1.02 | [75] 1.02 | [76] 0.996 | [77] 1 | [26] 0.905 | [78] 1.02 | locus YJL187C, strain SWE1, active compounds read low 0.999 | [79] 1 | [80] 0.99 | [81] 1.02 | [82] 0.936 | [83] 1.02 | [84] 0.992 | [85] 0.965 | [86] 1 | [87] 1.02 | [88] 1.01 | locus YNL128W, strain TEP1, active compounds read low 1.01 | [89] 0.989 | [90] 0.986 | [91] 1 | [92] 1.04 | [93] 1.01 | [94] 0.986 | [95] 0.966

O=C1CSC(c2ccc(Cl)c(Cl)c2)N1c1ccc(F)cc1 (stereo not drawn)
active: [74] 0.886
inactive: [72] 0.988 | [73] 0.975 | [8] 0.964 | [75] 0.968 | [76] 0.988 | [77] 0.975 | [26] 0.95 | [78] 0.985 | [79] 0.974 | [80] 0.939 | [81] 0.985 | [82] 0.994 | [83] 1 | [84] 0.942 | [85] 0.947 | [86] 0.95 | [87] 0.994 | [88] 0.989 | [89] 0.962 | [90] 0.93 | [91] 0.988 | [92] 0.906 | locus YOL006C, strain TOP1, active compounds read low 0.889 | [93] 0.971 | [94] 0.977 | [95] 0.85

Cc1ccc(N2C(=O)CSC2c2ccc(Cl)c(Cl)c2)cc1Cl (stereo not drawn)
inactive: [1] 0.982 | [2] 0.974 | [3] 0.982 | [4] 0.976 | [5] 0.978 | [6] 0.975 | [7] 0.977 | [8] 0.97 | [9] 0.98 | [10] 0.982 | [11] 0.95 | [12] 0.98 | [13] 0.971 | [14] 0.973 | [15] 0.96 | [16] 0.956 | [17] 0.981 | [18] 0.977 | [19] 0.977 | [20] 0.973 | [21] 0.97 | [22] 0.988 | [23] 0.965 | [24] 1.01 | [25] 0.935 | [27] 0.887 | [28] 1.07 | [29] 0.94 | [30] 0.981 | [31] 0.918 | [32] 0.922 | [33] 0.961 | [34] 0.988 | [35] 0.913 | [36] 0.995 | [37] 0.957 | [38] 0.959 | [39] 0.953 | [40] 0.977 | [41] 1.01 | [43] 0.947 | [44] 0.95 | [45] 0.943 | [46] 0.975 | [47] 0.977 | [48] 0.981 | [49] 0.976 | [50] 0.933 | [51] 0.977 | [52] 0.994 | [53] 0.968 | [54] 0.988 | [55] 0.942 | [56] 0.982 | [57] 0.928 | [58] 0.953 | [59] 1.03 | [60] 0.937 | [61] 0.972 | [62] 0.957 | [63] 0.984 | [64] 0.933 | [65] 0.976 | [67] 0.977 | [68] 0.971 | [69] 0.962 | [70] 0.959 | [71] 0.981
active: [26] 0.808 | [42] 0.791 | [66] 0.826

O=C1CSC(c2ccc(C(F)(F)F)cc2)N1c1ccc(C(F)(F)F)cc1 (stereo not drawn)
inactive: [1] 0.998 | [2] 1 | [3] 0.997 | [4] 1 | [5] 1 | [6] 1 | [7] 0.999 | [8] 1 | [9] 0.996 | [10] 0.997 | [11] 0.952 | [12] 1.01 | [13] 1 | [14] 1 | [15] 0.966 | [16] 0.911 | [17] 0.968 | [18] 1 | [19] 0.986 | [20] 0.994 | [21] 0.95 | [22] 0.993 | [23] 0.962 | [24] 0.972 | [25] 0.979 | [26] 0.878 | [27] 0.897 | [28] 0.936 | [29] 0.885 | [30] 1 | [31] 0.933 | [32] 0.939 | [33] 0.976 | [34] 1 | [35] 0.951 | [36] 0.936 | [37] 0.968 | [38] 0.946 | [39] 0.923 | [40] 1 | [41] 1.02 | [43] 0.949 | [44] 0.949 | [45] 0.924 | [46] 1 | [47] 0.942 | [48] 0.999 | [49] 1 | [50] 0.957 | [51] 1.01 | [52] 0.898 | [53] 0.995 | [54] 1 | [55] 0.941 | [56] 1.01 | [57] 0.937 | [58] 0.943 | [59] 1.03 | [60] 0.914 | [61] 1 | [62] 0.97 | [63] 0.96 | [64] 0.959 | [65] 1.01 | [66] 0.871 | [67] 0.998 | [68] 0.988 | [69] 0.979 | [70] 0.98 | [71] 0.999
active: [42] 0.829
